In the supplement of paper PMC10681739:
Over roughly 2,700 sequences, “arbitrary fluorescence units” has its median near 4,100; the highest 2% begin near 54,000. The full list was thinned out, with the highest values kept by preference.

target: T1, ETS1 (UniProt P14921); experiment: ETS1 binding intensity (PBM fluorescence) (arbitrary fluorescence units); higher = stronger binding; settings: ETS1 concentration 10 nM
T1 sequence: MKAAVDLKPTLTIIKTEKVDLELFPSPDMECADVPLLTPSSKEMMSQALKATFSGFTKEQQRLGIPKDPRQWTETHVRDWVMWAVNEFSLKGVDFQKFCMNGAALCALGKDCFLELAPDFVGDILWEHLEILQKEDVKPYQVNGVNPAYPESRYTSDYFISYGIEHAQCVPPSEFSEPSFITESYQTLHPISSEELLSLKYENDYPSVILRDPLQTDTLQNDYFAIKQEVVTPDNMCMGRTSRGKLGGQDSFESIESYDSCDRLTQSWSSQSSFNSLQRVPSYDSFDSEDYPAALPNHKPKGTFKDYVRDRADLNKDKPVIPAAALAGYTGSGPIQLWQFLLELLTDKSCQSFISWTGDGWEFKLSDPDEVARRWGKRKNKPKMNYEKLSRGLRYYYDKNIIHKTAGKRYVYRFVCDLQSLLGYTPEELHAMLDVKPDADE
Method: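 gcPBM on wild-type 36-bp genomic probes with two neighbouring ETS1 sites (4-24 bp apart). Recombinant human ETS1 (10 nM) was detected with anti-ETS1 antibody fluorescence. Values are medians over 3 replicate spots. The probes sit in constant array flanks that are not printed.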

Sequence	ETS1 binding intensity
GGCGGCGACGGAAGTGAAGTCACTTCCGGGCTGGGG	21300
GTTATGATAACGGAACTACAGTTCCTCCAGGATGGA	195
CAGCTAGGCTTCCTTCTCCTCCCTTCCTGTGCCTCC	1100
TCAATTTCTCATTTCCCTGGAGGAAGCCCATAAAGT	217
TGGCGGAGGCGCCGGAAGTTTTCCGGCTTTCTGCTG	4500
TATCTCCTTCCTGTGTAGCATTGACTTTCCTGTCAG	14100
CAAACACATCCTGTTTGCACTTGACTTCCTGTTTTG	37400
TATAAAACCATTTCCTTCTCTGGGAAATGAGATGTC	3370
GCCGCCGCGTACTTCCGGCCGGAAGAAAGGGCGGGC	65400
GACAGGAAGGCTACAGGCTGCCTGTGGCTTCCGTGT	386
TGAATGCTGTCATTTCCGCTTCCGCCTCCTTCTTTC	26500
ACTGCCTTCCTGGCCTGGTGGTGAGAGGAAGTCGGG	2260
TTCCACTTCCGGTCTTACCCGGCTACTTCCGCTGCT	147000
GGGGACCGGAAGCCAGCGGCAACAACTTCCGGCGGG	23100
TGTTTACTTCCGGCTTTTCGCCTAATTCCGGCGGCC	55000
TCCTCCTCACTTCCGCCGGAGCGGAAACGGTGAGGA	31200
ACAGCATCCGGAGCGCCGACGCGGGACCGGAAGTGA	26000
AGAAGCACACAAGGAAGTGTTTCCGGGACAGAGGGT	9030
CGCGCCGGGTGTTTCCGCTACTTCCCTGCGGCGGGG	7930
GCCGAGGACACTTCCGCGGGCGGAACCTGCCGGCAC	5200
CCTCCCGGAAGCCGCTGGCCCGCGCCGGAAAAGGTG	7300
TTTCTGTCCGTTTCCGACAAACTTCCCGCGCTCTTC	2630
CGTCCCACATCCGCCGACACGCCCCTTCCGGCCTAA	20000
GGATCAGGAAGTCACGACATGGCGACCATCCTGGCT	1720
GGTTGGTGATTGGCAGGATCCTGGTATCCGCTAACA	278
CCCGGTAGCCGCCGGAAAACTTCCGCCGAGACCGGA	4420
GTTTTCAGTTGCCTTCCGGTTTCCTGCTGTGATAAC	15800

Sequence	ETS1 binding intensity
GCACCCGGAAGCCGCTTGCGGGCTCCCGGAAGCGGC	8720
ACATAAGACATGAGGATGTCTTCCTGACTTGCGTCC	208
GCGTTACTTCCGGCGCGCGGCGGGCGGAAGTCCGGG	69700
GCGCTTCCGGGACGCAGGAGGCATCTGCATCCGGGG	29000
ATGCAGAAAGTGGGAAGTGAGGAAATGAGGGCAGCG	232
CGGCCTCTTCCGCGAGCCCGCGCGCCGGAAGTGGAA	5440
CTGCTACAGGAAATCGCTTGTTATTTCCTGTAATGC	10900
GGACAGGGACCGGATGGGAGGGGAAGTCGATGCTTG	3430
TGTAGGAGCTTCCTTGCAGCCTCAGGATGCCGAATT	517
CTATGGTAGGAAACCCAGAAAACAGGAAGTGGCCTC	3030
AGCCTTTGTATTTCCTTTCAGAGGAAACCCCAATGC	5570
GCCTTCAATTTCCGTAGGGAACCTTCCTCCCAGTGA	6860
AGCCCAAGCGCGGAAGAGGGCGGAAGGAGAACCCCT	240
GGACCGGAAGTGCCTCCTGCGGAGGCAGGAAGTCCC	58700
CGCCATACCTGGCTTCCGCTTCCGGTGGCTTCTCGT	28200
TGCCCGGCTTCCGGGTGGCTGCGCGGAAGCGCGGTG	20900
GGGAGGCGGAAAGGGGCGGGACCACTTCCGGCCTAG	22100
CATTTACCACTTCCTGAGGTCATTTCCTGTTTTCTT	25800
GGTCCGGAAACGGGACAGAAGGCCCACCTTCCTCCC	8480
TATGTATTTCCTTATTGCAAAGGGCGGAAACGTGTA	3980
AGCCCCACCATTTCCTGTGACTTCCTGGAGCCTGGC	25600
GGAGCACTTCCGCTGGACGCACGCACTTCCGGCCCC	50800
TCGGGCCCTGGCTTCCGTCACTTCCGCCCGTGCCTG	14700
GCCGGCGAGCGGAAGAGGCTGCAGGAAGGCCGGCCC	3170
GGCTCACTTCCGGCCTCAGAGCCGCTTCCGGCGCGC	71400
CTGGGGGTCCGGATGCTTTGCGTTTCCCAGCAGTTG	1230
GAGAACTTCCGGCTGCAGTACAACCATTTCCGGGCT	68300

Sequence	ETS1 binding intensity
CGGCGGAAGGAGCGGGCGGCGTGAGCGCTTCCGCCG	811
AGCATCTGCTGGGGGAAACGGAAGCAGCCCAGATGG	774
GACACAACTTCCGGCTTCTGGCGGCGGAAGAGGACA	90100
AGACTTCCGTTCTGGCTCTCACTCTAGTTTCCTGGT	67500
GGACTTCCCAACTAGACAGACCAAATGAGGAAGTTG	880
GCACCGGAAGTGACCGCCTCGCGGCTGCTTCCTCTC	57700
ACCCCCTGGCGGATGCTGTGTGTTTCCTGTGCTTAG	3420
CATCCTTGGCATTTCCTCTGAGGAAGCTCGCACCCC	3550
AACCAACAACTTACTTCCTTCCGGGTTTGGTGCAGA	5690
TGAGCTATTTGACTTCCGGTTTCCTGCCCCATTTAA	63200
GCGGCTTGGGCCTTCCGGCTTTCCGTCCGCCGCGGC	7060
CTTCGCCTTCCGCTGTGAATAATAGCTTCCTGAGGC	10100
GAGGTGGGGAGGAAGAGCTGCCGGAAGTAGGCGGTG	5440
GTCACCACATCCTGAGGCTTCTCATTTCCTTTCTAC	6290
GAGCGGAAGTGGAAAAGACTAACTTCCGGCCTCGGG	30600
TTTTATTTCCGGTTCTGAGGACGCCGCGGAAGCGGG	78400
CTGGGCCCTTCCTGCCAGGTTGCACTTCCTGATAGC	8540
GCGCCTGATTCACTTCCCTCTTCCGCTCTGAGGCGT	4680
CAGCACGACTTCCTGGAGCGGGCCGGAAGTGACAAC	21000
GACAGTTTCCTCTTTCACACTAGAATATCCTGTTGT	10900
TGCCAAGTTACACTTCCTGTTTCCTCTCTGTGTGCC	31700
CCACTTCCGGCATGCGCAGGGACGCACCTTCCGGCT	109000
GTCACTTCCGGCCCCGAGTTCGAGCCGCTTCCGGGT	115000
TTCCTCAGGGAAGTTCGGGTGAGAGGAAGTGCCTGC	228
CGTGAGCGGAAGCGGCGCCATTCGTCTTCCGAGCGC	6670
GCTCCGCCCCCGGAAGCCTCACTTCCGGGCGCGAGC	25300
